Assay results from PubChem BioAssay (Tox21).
Inconclusive results are not listed. Active and inactive are the calls of the source. Unless noted, calls follow the shape of the dose curve; as a rule, active = well fitted curve in the direction sought with a large enough effect in the repeat runs; inconclusive = weak or mixed curves; inactive = no such curve, though single readings can be large; an effect the other way counts as inactive or inconclusive. Positions of bridges follow the written chain, without caps; N, C: chain ends. Non-standard residues stand in square brackets, D forms with d. Residues, ends and D or L forms follow the SMILES beside them. Orn = NCCC[C@H](N)C(=O)O; Mpa = O=C(O)CCS

Experiments:
[1] = qHTS assay to identify small molecule antagonists of the thyroid receptor (TR) signaling pathway - cell viability counter screen (AID 743064); also: nearly all actives have a fitted effect of over 50% in size; also: potency is read from the fitted curve at half-maximal effect
Outline: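 Same-well viability check: GH3.TRE-Luc cells stimulated with 1 nM T3 alongside test compound for 23.5 h, followed by CellTiter-Fluor fluorescence.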

[2] = qHTS assay to identify small molecule antagonists of the thyroid receptor (TR) signaling pathway (AID 743065); also: nearly all actives have a fitted effect of over 55% in size; also: potency is read from the fitted curve at half-maximal effect
Outline: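 Antagonism measured as loss of luciferase signal in GH3 cells stably carrying a TRE-luciferase reporter, co-treated with compound and T3 (1 nM final) for 23.5 h at 37 C. Viability was read in the same well by CellTiter-Fluor.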

[3] = tested on: thyroid hormone receptor (rat, GH3 cells); assay: qHTS assay to identify small molecule agonists of the thyroid receptor (TR) signaling pathway (AID 743066; calls by dose curve)
[4] = molecular target: Estrogen receptor (Homo sapiens) (UniProt P03372); assay: qHTS assay to identify small molecule antagonists of the estrogen receptor alpha (ER-alpha) signaling pathway (AID 743069; active = well fitted curve in the direction sought with a large enough effect in the signal ratio in the repeat runs, not every such curve was filed as active; the % refers to the signal ratio)
Estrogen receptor (Homo sapiens), sequence (P03372 whole entry, looked up): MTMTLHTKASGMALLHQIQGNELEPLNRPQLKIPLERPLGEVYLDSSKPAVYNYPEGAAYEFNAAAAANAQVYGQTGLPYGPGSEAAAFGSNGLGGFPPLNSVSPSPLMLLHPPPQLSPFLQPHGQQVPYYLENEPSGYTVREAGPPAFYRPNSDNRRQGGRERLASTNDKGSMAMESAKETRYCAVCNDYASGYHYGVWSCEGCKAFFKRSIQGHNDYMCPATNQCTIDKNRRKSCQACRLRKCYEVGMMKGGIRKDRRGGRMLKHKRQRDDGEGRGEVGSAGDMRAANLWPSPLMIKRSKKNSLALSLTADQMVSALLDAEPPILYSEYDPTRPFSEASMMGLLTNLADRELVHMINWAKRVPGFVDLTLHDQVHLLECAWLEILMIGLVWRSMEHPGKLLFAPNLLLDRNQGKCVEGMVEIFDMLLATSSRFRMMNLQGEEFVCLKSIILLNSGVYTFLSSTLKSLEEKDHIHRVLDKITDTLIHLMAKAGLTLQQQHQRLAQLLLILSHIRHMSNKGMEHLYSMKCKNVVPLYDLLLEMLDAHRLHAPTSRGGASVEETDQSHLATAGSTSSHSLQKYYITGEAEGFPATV
Outline: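 Antagonist mode: compounds in DMSO were co-added with 17beta-estradiol to ER-alpha-bla HEK293 cells (2% charcoal-stripped serum) and left 18 h at 37C. Reporter inhibition was measured as FRET fluorescence after 2 h LiveBLAzer substrate at room temperature.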

[5] = qHTS assay to identify small molecule antagonists of the estrogen receptor alpha (ER-alpha) signaling pathway - cell viability counter screen (AID 743074; calls by dose curve;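 also: HEK293 cells carrying ER-alpha-UAS-bla reporter stimulated with 17beta-estradiol; nearly all actives have a fitted effect of over 45% in size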; also: potency is read from the fitted curve at half-maximal effect)
[6] = molecular target: Estrogen receptor (Homo sapiens) (UniProt P03372); assay: qHTS assay to identify small molecule agonists of the estrogen receptor alpha (ER-alpha) signaling pathway (AID 743075; calls by dose curve;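 also: HEK293 GripTite cells with ER-alpha and UAS-driven beta-lactamase reporter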)
[7] = molecular target: Estrogen receptor (Homo sapiens) (UniProt P03372); assay: qHTS assay to identify small molecule agonists of the estrogen receptor alpha (ER-alpha) signaling pathway using the BG1 cell line (AID 743079); settings: BG1Luc4E2 cells, ERE-luciferase agonist, 22 h; activation: at 70.3 µM (top of the series); also: nearly all actives have a fitted effect of over 20% in size; also: potency is read from the fitted curve at half-maximal effect
[8] = qHTS assay to identify small molecule antagonists of the estrogen receptor alpha (ER-alpha) signaling pathway using the BG1 cell line - cell viability counter screen (AID 743081);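 also: compound given together with 17beta-estradiol as the ER stimulus; nearly all actives have a fitted effect of over 45% in size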
[9] = molecular target: Aromatase (Homo sapiens) (UniProt P11511); assay: qHTS assay to identify aromatase inhibitors (AID 743083); also: nearly all actives have a fitted effect of over 55% in size; also: potency is read from the fitted curve at half-maximal effect
Aromatase (Homo sapiens), sequence (P11511 whole entry, looked up): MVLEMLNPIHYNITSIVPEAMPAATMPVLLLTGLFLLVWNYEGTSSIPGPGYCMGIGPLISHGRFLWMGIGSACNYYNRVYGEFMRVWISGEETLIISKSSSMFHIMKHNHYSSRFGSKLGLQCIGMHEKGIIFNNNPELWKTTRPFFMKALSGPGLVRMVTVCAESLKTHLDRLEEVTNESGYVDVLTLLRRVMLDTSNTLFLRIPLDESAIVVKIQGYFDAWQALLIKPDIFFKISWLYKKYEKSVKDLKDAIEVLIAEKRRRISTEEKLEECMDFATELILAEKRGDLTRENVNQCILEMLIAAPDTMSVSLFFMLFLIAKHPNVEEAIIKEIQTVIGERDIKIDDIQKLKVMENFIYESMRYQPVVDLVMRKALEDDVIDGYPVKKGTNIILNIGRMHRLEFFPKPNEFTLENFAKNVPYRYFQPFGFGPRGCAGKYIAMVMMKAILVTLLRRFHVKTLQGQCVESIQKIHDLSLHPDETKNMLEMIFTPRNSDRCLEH

[10] = qHTS assay to identify aromatase inhibitors - cell viability counter screen (AID 743084);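 also: cells stimulated with testosterone during compound exposure; nearly all actives have a fitted effect of over 55% in size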; also: potency is read from the fitted curve at half-maximal effect
[11] = molecular target: Aryl hydrocarbon receptor (Homo sapiens) (UniProt P35869); assay: qHTS assay to identify small molecule that activate the aryl hydrocarbon receptor (AhR) signaling pathway (AID 743085); also: nearly all actives have a fitted effect of over 15% in size; also: potency is read from the fitted curve at half-maximal effect;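 as to activation: HG2L7.5c1 human HepG2 liver cells with stably integrated DRE-driven firefly reporter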
Aryl hydrocarbon receptor (Homo sapiens), sequence (P35869 whole entry, looked up): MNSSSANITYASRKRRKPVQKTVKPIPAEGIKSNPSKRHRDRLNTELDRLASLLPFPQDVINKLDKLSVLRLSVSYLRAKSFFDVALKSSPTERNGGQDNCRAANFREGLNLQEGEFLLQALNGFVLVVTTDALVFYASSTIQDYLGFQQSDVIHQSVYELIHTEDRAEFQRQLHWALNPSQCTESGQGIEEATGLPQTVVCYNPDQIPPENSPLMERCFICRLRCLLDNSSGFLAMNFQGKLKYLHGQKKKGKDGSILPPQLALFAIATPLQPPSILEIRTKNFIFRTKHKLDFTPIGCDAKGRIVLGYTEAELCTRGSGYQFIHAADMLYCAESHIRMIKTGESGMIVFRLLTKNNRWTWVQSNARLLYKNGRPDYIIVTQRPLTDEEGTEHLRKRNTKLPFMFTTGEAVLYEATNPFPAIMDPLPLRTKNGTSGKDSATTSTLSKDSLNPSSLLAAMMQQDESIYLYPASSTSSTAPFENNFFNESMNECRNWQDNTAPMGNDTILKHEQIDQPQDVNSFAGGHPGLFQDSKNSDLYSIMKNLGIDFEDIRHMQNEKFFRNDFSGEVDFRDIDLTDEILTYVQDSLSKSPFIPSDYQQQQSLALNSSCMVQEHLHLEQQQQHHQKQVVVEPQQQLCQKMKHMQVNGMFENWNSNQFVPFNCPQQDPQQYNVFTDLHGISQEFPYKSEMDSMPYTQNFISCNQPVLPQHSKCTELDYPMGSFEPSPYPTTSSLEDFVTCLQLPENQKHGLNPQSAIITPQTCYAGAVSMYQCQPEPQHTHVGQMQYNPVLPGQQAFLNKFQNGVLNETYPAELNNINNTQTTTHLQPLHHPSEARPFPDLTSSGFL
Outline: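 Reporter assay in engineered HepG2 line HG2L7.5c1, whose plasmid carries twenty dioxin responsive elements upstream of firefly luciferase. Treatment lasted 24 h at 37C; ONE-Glo luminescence gauged induction.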

[12] = qHTS assay to identify small molecule that activate the aryl hydrocarbon receptor (AhR) signaling pathway - cell viability counter screen (AID 743086);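 also: HepG2 liver cells carrying the AhR DRE luciferase reporter; nearly all actives have a fitted effect of over 45% in size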
Outline: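 Cytotoxicity counter screen: CellTiter-Fluor signal (30 min, 37 C) in 4000 HepG2 cells/well carrying the DRE-luciferase reporter, following 24 h compound exposure at 37 C.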

[13] = molecular target: Peroxisome proliferator-activated receptor gamma (Homo sapiens) (UniProt P37231); assay: qHTS assay to identify small molecule agonists of the peroxisome proliferator-activated receptor gamma (PPARg) signaling pathway (AID 743094; active = well fitted activation curve with a large enough effect in the signal ratio in the repeat runs, not every such curve was filed as active; the % refers to the signal ratio)
Peroxisome proliferator-activated receptor gamma (Homo sapiens), sequence (P37231 whole entry, looked up): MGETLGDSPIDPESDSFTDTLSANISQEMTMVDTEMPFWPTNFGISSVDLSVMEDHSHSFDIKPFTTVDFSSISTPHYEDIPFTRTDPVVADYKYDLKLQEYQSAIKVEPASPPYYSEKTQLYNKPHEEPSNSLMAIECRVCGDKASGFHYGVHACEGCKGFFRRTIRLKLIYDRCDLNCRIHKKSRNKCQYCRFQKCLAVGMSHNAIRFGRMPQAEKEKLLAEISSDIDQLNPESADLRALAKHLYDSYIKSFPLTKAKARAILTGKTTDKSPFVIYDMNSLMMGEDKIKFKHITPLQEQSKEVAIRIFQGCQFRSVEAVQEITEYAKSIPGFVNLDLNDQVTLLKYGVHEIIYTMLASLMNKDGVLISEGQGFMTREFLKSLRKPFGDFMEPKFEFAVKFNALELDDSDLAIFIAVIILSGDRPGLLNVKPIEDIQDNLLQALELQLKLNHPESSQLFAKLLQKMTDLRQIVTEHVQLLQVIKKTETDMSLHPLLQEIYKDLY
Outline: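 Cells from the PPARg UAS-bla HEK293H line are plated and incubated 5 h at 37C. Compounds in DMSO are pinned in and left 17 h at 37C. LiveBLAzer B/G substrate is then added for 1 h at room temperature before fluorescence is measured.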

[14] = qHTS assay to identify small molecule phospholipidosis (PLD) inducers (AID 1259344; active = well fitted curve in the direction sought with a large enough effect; an effect the other way counts as inactive or inconclusive)
Outline: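 Phospholipid accumulation was scored by imaging: fixed, Hoechst-counterstained HepG2 cells stained with LipidTOX Red after 24 h compound exposure at 37 C. Read-outs were pit count and pit intensity per well or per cell, with amiodarone and DMSO controls.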

[15] = qHTS assay to identify small molecule antagonists of the estrogen receptor alpha (ER-alpha) signaling pathway using the BG1 cell line (AID 743080; calls by dose curve;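 also: BG1 cells stimulated with 17beta-estradiol alongside compound; nearly all actives have a fitted effect of over 25% in size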; also: potency is read from the fitted curve at half-maximal effect)
Outline: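 Endogenous full-length ER-alpha in BG1-Luc-4E2 cells drives a stably integrated 4×ERE luciferase gene; compounds were tested against 17beta-estradiol over 21.5 h, with luminescence and multiplexed viability fluorescence recorded.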

[16] = molecular target: Nuclear receptor subfamily 1 group I member 2 (Homo sapiens) (UniProt O75469); assay: Human pregnane X receptor (PXR) activation by small molecules, qHTS assay (AID 1346985); also: nearly all actives have a fitted effect of over 40% in size
Outline: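 DPX-2 cells (HepG2 co-transfected with a PXR response element and a CYP3A4-promoter luciferase construct) were seeded at 2,000 per well, rested 5 hr at 37C, then exposed to DMSO-dissolved compounds for 24 hr. Activation was read as luciferase luminescence.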
% is scaled to controls: 0 for no effect and ±100 for the full control effect.

O=C1O[C@H]2[C@H](O)[C@@H]1OC(O)[C@H]2O (stereo not given in full)
active: Potency [7] 13.3 µM
inactive: Potency [1] | Potency [2] | Potency [3] | Potency [4] | Potency [5] | Potency [6] | Potency [8] | Potency [9] | Potency [10] | Potency [11] | Potency [12] | Potency [13] | Potency [14]

O=P(O)(O)OC(CO)CO
inactive: Potency [1] | Potency [2] | Potency [3] | Potency [4] | Potency [5] | Potency [6] | Potency [7] | Potency [15] | Potency [8] | Potency [9] | Potency [10] | Potency [11] | Potency [12] | Potency [13] | Potency [14]

COc1cc(C[C@@H]2NCCc3cc(O)c(O)cc32)cc(OC)c1OC
inactive: Potency [1] | Potency [2] | Potency [3] | Potency [4] | Potency [5] | Potency [6] | Potency [7] | Potency [15] | Potency [9] | Potency [10] | Potency [12] | Potency [13] | Potency [14]

Cn1nnnc1SCC1=C(C(=O)O)N2C(=O)[C@@H](NC(=O)[C@H](OC=O)c3ccccc3)[C@H]2SC1
inactive: Potency [1] | Potency [2] | Potency [3] | Potency [4] | Potency [5] | Potency [6] | Potency [7] | Potency [15] | Potency [8] | Potency [9] | Potency [10] | Potency [11] | Potency [12] | Potency [13] | Potency [14]

CC[C@@H]1/C=C(\C)C[C@H](C)C[C@H](OC)[C@H]2O[C@@](O)(C(=O)C(=O)N3CCCC[C@H]3C(=O)O[C@H](/C(C)=C/[C@@H]3CC[C@@H](Cl)[C@H](OC)C3)[C@H](C)[C@@H](O)CC1=O)[C@H](C)C[C@@H]2OC
inactive: Potency [3] | Potency [5] | Potency [8] | Potency [9] | Potency [10] | Potency [11] | Potency [12] | Potency [14] | Potency [16]

O=C(NCCNCC(O)COc1ccc(O)cc1)N1CCOCC1 (stereo not given)
inactive: Potency [1] | Potency [2] | Potency [3] | Potency [4] | Potency [5] | Potency [6] | Potency [7] | Potency [15] | Potency [8] | Potency [9] | Potency [10] | Potency [11] | Potency [12] | Potency [13] | Potency [14]

CCOc1ccc(C[C@H]2NC(=O)CCSSC[C@@H](C(=O)N3CCC[C@H]3C(=O)N[C@@H](CCCN)C(=O)NCC(N)=O)NC(=O)[C@H](CC(N)=O)NC(=O)[C@H]([C@@H](C)O)NC(=O)[C@H]([C@@H](C)CC)NC2=O)cc1 ([Mpa][dY](Et)ITNCP[Orn]G-NH2; disulfide 1-6)
inactive: Potency [1] | Potency [2] | Potency [3] | Potency [4] | Potency [5] | Potency [6] | Potency [7] | Potency [15] | Potency [8] | Potency [9] | Potency [10] | Potency [11] | Potency [13] | Potency [14]

NNc1nnc(Cc2ccncc2)c2ccccc12
inactive: Potency [1] | Potency [3] | Potency [5] | Potency [10] | PLD induction [14] -2.11% [at 7.66 µM]
active: Potency [2] 4.73 µM | Potency [9] 13.3 µM | Potency [11] 11.9 µM

CCCCCCCCCCCCCCCC(=O)OCCC1CCN(CCCN2c3ccccc3Sc3ccc(S(=O)(=O)N(C)C)cc32)CC1
inactive: Potency [1] | Potency [2] | Potency [3] | Potency [5] | Potency [9] | Potency [10] | Potency [11] | Potency [13] | Potency [14]

CC1(S(=O)(=O)O)CC(=O)c2ccccc2C1=O (stereo not given)
active: Potency [1] 13.3 µM | Potency [2] 13.3 µM | Potency [15] 33.5 µM | Potency [9] 26.6 µM | Potency [11] 10.6 µM
inactive: Potency [5] | Potency [8] | Potency [14]

C/C1=C2N=C(/C=C3N=C(/C(C)=C4\[N-]C(C(CC(N)=O)C4(C)CCC(=O)NCC(C)OP(=O)([O-])OC4C(CO)OC(n5cnc6cc(C)c(C)cc65)C4O)C4(C)N=C1C(CCC(N)=O)C4(C)CC(N)=O)C(CCC(N)=O)C\3(C)C)C(CCC(N)=O)C/2(C)CC(N)=O.[CH3-].[Co+3] (stereo not given)
inactive: Potency [3] | Potency [11] | Potency [13] | Potency [14]
active: Potency [1] 29.8 µM | Potency [2] 11.9 µM | Potency [9] 13.3 µM | Potency [10] 23.7 µM

CCCCCCCC(=O)CC[C@@H]1[C@@H](C/C=C\CCCC(=O)OC(C)C)[C@@H](O)C[C@H]1O
inactive: Potency [6] | Potency [7] | Potency [15] | Potency [8] | Potency [10] | Potency [12] | Potency [13] | Potency [14]
active: Potency [1] 21.1 µM | Potency [2] 16.8 µM | Potency [5] 26.8 µM

N[C@@H](C(=O)N[C@@H]1C(=O)N2C(C(=O)O)=C(Cl)CC[C@H]12)c1ccccc1
inactive: Potency [1] | Potency [3] | Potency [4] | Potency [5] | Potency [6] | Potency [7] | Potency [9] | Potency [10] | Potency [11] | Potency [12] | Potency [13] | Potency [14]

CCC(c1ccccc1)c1noc(CCN(CC)CC)n1 (stereo not given)
inactive: Potency [1] | Potency [2] | Potency [3] | Potency [8] | Potency [9] | Potency [10] | Potency [11] | Potency [12] | Potency [13] | Potency [14]

CCOC(=O)[C@H](CCc1ccccc1)N[C@@H](C)C(=O)N1CC2(C[C@H]1C(=O)O)SCCS2
inactive: Potency [1] | Potency [2] | Potency [3] | Potency [8] | Potency [9] | Potency [10] | Potency [11] | Potency [12] | Potency [13] | Potency [14]

O=C(O)[C@@H](O)[C@H](O)[C@H](O)[C@@H](O)C(=O)O (tested in a mixture with another compound)
inactive: Potency [1] | Potency [2] | Potency [3] | Potency [9] | Potency [10] | Potency [11] | Potency [12] | Potency [13] | Potency [14]
